Source: PubChem BioAssay (NCATS)
Where “and” joins values, the source holds several entries; their conditions need not be identical. Equal values may be shown once. Inconclusive results are not listed. Entries that show only a call come without a potency. Some structures have more than one record in an assay (separate samples or runs), and their calls can disagree. Calls of active or inactive are those of the source. Unless noted, the call rests on the fitted dose curve; in most records, active means well fitted curve in the direction sought with a large enough effect; inconclusive means small, poorly fitted or top-dose-only effect, or another doubt; inactive means no such curve, though single readings can be large; an effect the other way counts as inactive or inconclusive.

Assays:
[1] = target: Cytochrome P450 3A4 (Homo sapiens) (UniProt P08684); test: Cytochrome P450 family 3 subfamily A member 4 (CYP3A4) small molecule antagonists: luciferase qHTS assay (AID 1645841; active means well fitted curve in the direction sought with a large enough effect in the repeat runs; an effect the other way counts as inactive or inconclusive; further: nearly all actives have a fitted effect of over 45% in size)
Sequence of Cytochrome P450 3A4 (Homo sapiens) (P08684 whole entry, looked up): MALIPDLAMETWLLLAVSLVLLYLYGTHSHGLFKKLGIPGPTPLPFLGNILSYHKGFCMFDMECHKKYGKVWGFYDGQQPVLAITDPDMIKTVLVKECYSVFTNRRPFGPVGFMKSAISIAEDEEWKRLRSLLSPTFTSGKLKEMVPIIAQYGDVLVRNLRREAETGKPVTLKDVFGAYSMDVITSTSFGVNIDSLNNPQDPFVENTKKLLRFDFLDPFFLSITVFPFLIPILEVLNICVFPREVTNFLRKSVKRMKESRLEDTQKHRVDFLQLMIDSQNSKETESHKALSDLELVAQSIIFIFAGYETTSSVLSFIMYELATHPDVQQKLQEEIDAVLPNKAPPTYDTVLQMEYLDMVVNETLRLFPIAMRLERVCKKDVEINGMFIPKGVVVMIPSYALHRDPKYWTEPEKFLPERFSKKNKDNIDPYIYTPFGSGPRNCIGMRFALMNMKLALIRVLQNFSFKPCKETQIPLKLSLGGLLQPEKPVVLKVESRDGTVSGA
Method in brief: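 Luminescent CYP3A4 activity readout: compounds plus enzyme-substrate mix 10 min at room temperature, reaction started with NADPH regenerating system for 1 h, stopped with detection reagent, read after 20 min. Ketoconazole served as control.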

[2] = target: Cytochrome P450 2C9 (Homo sapiens) (UniProt P11712); test: Cytochrome P450 family 2 subfamily C member 9 (CYP2C9) small molecule antagonists: luciferase biochemical (cell-free) qHTS assay (AID 1645842; active means well fitted curve in the direction sought with a large enough effect in the repeat runs; an effect the other way counts as inactive or inconclusive; further: nearly all actives have a fitted effect of over 55% in size; further: potency means the concentration at half of the fitted maximal effect)
Sequence of Cytochrome P450 2C9 (Homo sapiens) (P11712 whole entry, looked up): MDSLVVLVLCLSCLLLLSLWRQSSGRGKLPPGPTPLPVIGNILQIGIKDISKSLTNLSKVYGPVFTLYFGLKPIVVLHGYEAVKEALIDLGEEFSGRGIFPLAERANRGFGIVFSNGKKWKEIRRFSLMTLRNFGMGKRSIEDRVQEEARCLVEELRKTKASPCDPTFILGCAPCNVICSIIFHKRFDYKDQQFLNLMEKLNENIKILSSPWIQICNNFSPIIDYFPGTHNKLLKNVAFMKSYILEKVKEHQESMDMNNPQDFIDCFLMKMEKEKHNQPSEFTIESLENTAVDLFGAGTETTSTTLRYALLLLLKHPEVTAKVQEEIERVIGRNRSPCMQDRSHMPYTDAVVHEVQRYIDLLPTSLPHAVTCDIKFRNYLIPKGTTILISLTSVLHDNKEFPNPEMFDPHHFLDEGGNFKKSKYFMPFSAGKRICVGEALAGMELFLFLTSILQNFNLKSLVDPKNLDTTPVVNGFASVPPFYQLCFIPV
Method in brief: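 Luminescence, after 20 min with luciferin detection reagent, reflected CYP2C9 turnover during a 1 h NADPH-driven reaction at 37C. Enzyme-substrate mix contained 0.4% bovine serum albumin and was preincubated with compound 10 min at room temperature.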

[3] = target: Glutathione peroxidase 1 (Homo sapiens) (UniProt P07203); test: Primary qHTS Assay for Inhibitors of Recombinant Selenoprotein Glutathione Peroxidase 1 (GPX1) (AID 1845191); further: nearly all actives have a fitted effect of over 65% in size
Sequence of Glutathione peroxidase 1 (Homo sapiens) (P07203 whole entry, looked up): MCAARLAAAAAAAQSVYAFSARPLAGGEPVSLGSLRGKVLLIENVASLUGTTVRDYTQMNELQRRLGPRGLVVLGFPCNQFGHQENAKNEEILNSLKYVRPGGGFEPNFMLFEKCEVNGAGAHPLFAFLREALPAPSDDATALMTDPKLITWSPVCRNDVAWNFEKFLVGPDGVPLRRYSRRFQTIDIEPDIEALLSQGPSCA
Method in brief: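 10 nM GPX1 + cpd, 30 min RT; start w/ 1 mM GSH, 0.5 mM cumene hydroperoxide, 0.5 mM NADPH, 100 nM GR, 0.01% BSA; buffer 50 mM Tris-HCl pH 7.5, 2 mM EDTA, 150 mM NaCl; Fl 340/450, 0 & 15 min.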

[4] = target: Phospholipid hydroperoxide glutathione peroxidase GPX4 (Homo sapiens) (UniProt P36969); test: Primary qHTS Assay for Inhibitors of Recombinant Selenoprotein Glutathione Peroxidase 4 (GPX4) (AID 1845192); further: nearly all actives have a fitted effect of over 65% in size; further: potency means the concentration at half of the fitted maximal effect
Sequence of Phospholipid hydroperoxide glutathione peroxidase GPX4 (Homo sapiens) (P36969 whole entry, looked up): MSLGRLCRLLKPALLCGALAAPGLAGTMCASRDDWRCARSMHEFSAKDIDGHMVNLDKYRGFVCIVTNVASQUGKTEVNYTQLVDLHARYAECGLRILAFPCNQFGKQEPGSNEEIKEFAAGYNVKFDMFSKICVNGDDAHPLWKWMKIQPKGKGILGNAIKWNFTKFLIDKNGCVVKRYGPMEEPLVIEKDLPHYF
Method in brief: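 NADPH consumption, followed by fluorescence at 340/450 nm between 0 and 15 min, reports GPX4 activity via coupled glutathione reductase (100 nM). Enzyme 200 nM was pre-exposed to compound 30 min; 0.5 mM cumene hydroperoxide and 1 mM GSH served as substrates.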

[5] = target: Luciferin 4-monooxygenase (Photinus pyralis) (UniProt P08659); test: Primary firefly luciferase (FLuc) qHTS assay for identification of artifact compounds. (AID 1845220); further: nearly all actives have a fitted effect of over 60% in size; further: potency means the concentration at half of the fitted maximal effect
Method in brief: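 Cell-free, 1536-well qHTS. Buffer pH 7.6 with 0.01% Tween-20 and 0.05% BSA; 10 uM D-luciferin, 10 uM ATP; 10 nM P. pyralis luciferase; luminescence after 5 min.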

[6] = Primary fluorescence-based thiol-reactive (MSTI) qHTS assay for identification of artifact compounds. (AID 1845221);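 further: thiol-reactive compounds lower the probe fluorescence signal; nearly all actives have a fitted effect of over 65% in size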
Method in brief: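 One-hour, room-temperature, dark incubation of compound with 4 uM MSTI in PBS (pH 7.4, 2% DMSO) precedes a fluorescence read at 525 nm excitation, 598 nm emission; Hill-equation fitting yields concentration-response values.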

[7] = Primary qHTS for inhibitors of nuclear receptor binding SET domain protein 2 (NSD2) in an isogenic RCH-ACV NSD2 p.E1099K mutant (9B) (AID 1645876); further: nearly all actives have a fitted effect of over 70% in size; further: potency means the concentration at half of the fitted maximal effect
[8] = Primary qHTS for inhibitors of nuclear receptor binding SET domain protein 2 (NSD2) in an RCH-ACV wild type WT cells (2C) (AID 1645877); further: nearly all actives have a fitted effect of over 70% in size; further: potency means the concentration at half of the fitted maximal effect
[9] = NCATS anti-infectives library activity on HEK293 viability as a counter-qHTS vs the C. elegans viability qHTS (AID 1745854);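 further: HEK293 cells exposed to compounds for 24 hr before the viability read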
Method in brief: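 HEK293 cells (1,500/well) exposed 24 hr at 37C to 1:5 titrations, up to 41.7 uM final; counter-screen to a C. elegans viability qHTS. Viability by CellTiter-Glo luminescence after 10 min at room temperature; digitonin as control.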

[10] = target: Catechol O-methyltransferase (Homo sapiens) (UniProt P21964); test: Confirmatory Screen for Target Class Profiling of Small Molecule Inhibitors of Methyltransferases (AID 1745852; calls by dose curve; further: potency means the concentration at half of the fitted maximal effect); details: MTase-Glo luminescence, SAH detection, recombinant enzyme; measured here: COMT max response; stronger effect = lower value
Sequence of Catechol O-methyltransferase (Homo sapiens) (P21964 whole entry, looked up): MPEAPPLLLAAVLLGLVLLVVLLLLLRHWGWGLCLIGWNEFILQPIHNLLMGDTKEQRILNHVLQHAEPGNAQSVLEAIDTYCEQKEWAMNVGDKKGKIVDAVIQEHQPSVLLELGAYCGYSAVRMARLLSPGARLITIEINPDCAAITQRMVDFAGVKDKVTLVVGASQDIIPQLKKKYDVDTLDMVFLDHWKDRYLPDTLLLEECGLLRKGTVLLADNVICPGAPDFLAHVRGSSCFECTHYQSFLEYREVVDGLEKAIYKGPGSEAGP

[11] = target: Guanidinoacetate N-methyltransferase (Homo sapiens) (UniProt Q14353); test: as above; details: activity change, negative = inhibition: at 57.3 µM (top of the series)
[12] = target: Nicotinamide N-methyltransferase (Homo sapiens) (UniProt P40261); test: as above; details: MTase-Glo luminescence, SAH detection, recombinant enzyme; measured here: NNMT max response; stronger effect = lower value
Sequence of Nicotinamide N-methyltransferase (Homo sapiens) (P40261 whole entry, looked up): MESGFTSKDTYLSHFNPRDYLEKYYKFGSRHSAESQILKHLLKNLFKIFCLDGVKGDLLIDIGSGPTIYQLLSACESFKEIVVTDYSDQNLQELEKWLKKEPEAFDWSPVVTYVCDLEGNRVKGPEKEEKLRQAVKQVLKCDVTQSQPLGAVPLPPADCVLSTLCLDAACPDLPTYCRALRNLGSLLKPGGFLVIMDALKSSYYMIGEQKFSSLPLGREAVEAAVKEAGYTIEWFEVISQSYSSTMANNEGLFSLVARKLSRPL

[13] = target: Phenylethanolamine N-methyltransferase (Homo sapiens) (UniProt P11086); test: as above; details: MTase-Glo luminescence, SAH detection, recombinant enzyme; measured here: PNMT max response; stronger effect = lower value
Sequence of Phenylethanolamine N-methyltransferase (Homo sapiens) (P11086 whole entry, looked up): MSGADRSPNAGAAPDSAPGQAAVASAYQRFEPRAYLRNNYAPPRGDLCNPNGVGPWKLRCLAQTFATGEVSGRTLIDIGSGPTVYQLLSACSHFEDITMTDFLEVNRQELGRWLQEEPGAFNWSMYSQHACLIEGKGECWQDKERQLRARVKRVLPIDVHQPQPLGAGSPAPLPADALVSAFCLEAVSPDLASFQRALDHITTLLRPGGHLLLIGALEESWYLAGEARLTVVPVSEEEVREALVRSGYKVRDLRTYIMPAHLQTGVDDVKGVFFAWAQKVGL

[14] = target: N-terminal Xaa-Pro-Lys N-methyltransferase 1 (Homo sapiens) (UniProt Q9BV86); test: Confirmatory qHTS for Inhibitors of N-terminal methyltransferase 1 (NTMT1): MTaseGlo Assay (AID 1645874); details: NTMT1 enzyme, MTase-Glo SAH luminescence; further: potency means the concentration at half of the fitted maximal effect; nearly all actives have a fitted effect of over 65% in size
Sequence of N-terminal Xaa-Pro-Lys N-methyltransferase 1 (Homo sapiens) (Q9BV86 whole entry, looked up): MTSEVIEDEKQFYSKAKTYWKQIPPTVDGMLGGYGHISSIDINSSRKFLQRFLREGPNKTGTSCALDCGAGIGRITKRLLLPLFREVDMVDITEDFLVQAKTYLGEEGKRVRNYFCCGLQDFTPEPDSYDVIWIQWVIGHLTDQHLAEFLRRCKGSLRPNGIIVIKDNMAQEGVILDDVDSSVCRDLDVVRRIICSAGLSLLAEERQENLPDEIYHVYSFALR
Method in brief: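 NTMT1 (125 nM) preincubated 15 min with compound and 100 uM SAM, then 1 uM SPKRIA peptide added for 30 min at room temperature. SAH detected by MTase-Glo luminescence; normalized to no-enzyme and DMSO controls, fitted to 4-parameter Hill.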

## Nc1ccn(C2CO[C@H](CO)O2)c(=O)n1 (some centres not stated)
[1]
  Potency: inactive
[2]
  Potency: inactive
[3]
  Potency: inactive
[4]
  Potency: inactive
[5]
  Potency: inactive
[6]
  Potency: inactive

## CCCc1nc(C(C)(C)O)c(C(=O)O)n1Cc1ccc(-c2ccccc2-c2nn[nH]n2)cc1
[2]
  Potency: inactive
[7]
  Potency: inactive
[8]
  Potency: inactive
[9]
  Potency: inactive
[3]
  Potency: inactive
[4]
  Potency: inactive and 17.8 µM (active)

## CN1CCc2c(c3ccccc3n2Cc2ccc(C(=O)NO)cc2)C1
[2]
  Potency: inactive
[7]
  Potency: 16.3 µM (active) and 18.6 µM (active)
[8]
  Potency: 11.5 µM (active) and 16.6 µM (active)
[10]
  activity: 0%
[11]
  activity change, negative = inhibition: -3.04%
[12]
  activity: -7.28%
[13]
  activity: -22.2%
[3]
  Potency: inactive
[4]
  Potency: inactive
[5]
  Potency: inactive

## O=C(Nc1cc2cc[nH]c2cn1)c1ccccc1
[2]
  Potency: 4.77 µM (active)
[14]
  Potency: 6.31 µM (active)
[7]
  Potency: 12.9 µM (active)
[8]
  Potency: 9.16 µM (active)
[10]
  activity: -83.5%
[11]
  Potency: 19.2 µM (active)
[12]
  activity: -77.9%
[13]
  activity: -83.3%
[3]
  Potency: inactive
[4]
  Potency: inactive
[5]
  Potency: 2.39 µM (active)
[6]
  Potency: inactive

## O=C1NC(O)CCN1[C@@H]1O[C@H](CO)[C@H](O)[C@H]1O (some centres not stated)
[1]
  Potency: inactive
[2]
  Potency: inactive
[7]
  Potency: inactive
[8]
  Potency: inactive
[3]
  Potency: inactive
[4]
  Potency: inactive

## CCc1nc(-c2cccc(C)c2)c(-c2ccnc(NC(=O)c3ccccc3)c2)s1
[2]
  Potency: 2.68 µM (active)
[7]
  Potency: 20.5 µM (active)
[8]
  Potency: 16.3 µM (active)
[3]
  Potency: inactive
[4]
  Potency: inactive
[5]
  Potency: inactive
[6]
  Potency: inactive

## C=Cc1c(C)c2cc3nc(cc4[nH]c(cc5nc(cc1[nH]2)C(C)=C5CCC(=O)O)c(CCC(=O)OC)c4C)[C@@]1(C)C3=CC=C(C(=O)OC)[C@H]1C(=O)OC
[2]
  Potency: 26.8 µM (active)
[7]
  Potency: inactive
[9]
  Potency: inactive
[3]
  Potency: inactive
[4]
  Potency: inactive

## Cc1ccccc1C(=O)Nc1ccc(C(=O)N2CCCC(O)c3cc(Cl)ccc32)c(C)c1 (configuration not stated)
[2]
  Potency: 27.5 µM (active)
[7]
  Potency: 13.3 µM (active)
[8]
  Potency: 15 µM (active)
[3]
  Potency: inactive
[5]
  Potency: inactive
[6]
  Potency: inactive

## c1ccc2c(Oc3nc(Nc4ccc(N5CCOCC5)cc4)c4ncn(C5CCCCC5)c4n3)cccc2c1
[2]
  Potency: 4.77 µM (active)
[7]
  Potency: inactive
[10]
  activity: 0.484%
[11]
  activity change, negative = inhibition: -1.84%
[12]
  activity: -22.9%
[13]
  activity: -3.02%
[3]
  Potency: inactive
[4]
  Potency: inactive
[5]
  Potency: inactive
